# Shown are actives, neighbours in structure and some others; about 3.5% of the full set was active somewhere.
# TEAD-YAP block: TEAD-YAP interaction inhibition. HEK-TIYL cells, TEAD-Gal4/YAP UAS-luciferase luminescence. inhibition, % at 9.12 µM. 1.4% of 640,000 active; in the data active = inhibition above about 32%;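 also: 0% = median of test compound wells and 100% = reference inhibitor wells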
# GPR151 ag: activators of human GPR151; Q8TDV0; PathHunter beta-arrestin GPR151 cells, luminescence; activation, % at 11.2 µM; 1% of 650,000 active; AID 1508602; in the data active = activation above about 4.9%;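 also: 0% = median of compound wells and 100% = cells with positive control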
# MITF primary: human MITF inhibition, primary screen; AlphaScreen MITF homodimerization, bead proximity signal; inhibition, % at 2.6 µM; 0.91% of 650,000 active; in the data active = inhibition above about 50%;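 also: 0% = vehicle wells with protein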
# Target sequence (O75030 whole entry, looked up): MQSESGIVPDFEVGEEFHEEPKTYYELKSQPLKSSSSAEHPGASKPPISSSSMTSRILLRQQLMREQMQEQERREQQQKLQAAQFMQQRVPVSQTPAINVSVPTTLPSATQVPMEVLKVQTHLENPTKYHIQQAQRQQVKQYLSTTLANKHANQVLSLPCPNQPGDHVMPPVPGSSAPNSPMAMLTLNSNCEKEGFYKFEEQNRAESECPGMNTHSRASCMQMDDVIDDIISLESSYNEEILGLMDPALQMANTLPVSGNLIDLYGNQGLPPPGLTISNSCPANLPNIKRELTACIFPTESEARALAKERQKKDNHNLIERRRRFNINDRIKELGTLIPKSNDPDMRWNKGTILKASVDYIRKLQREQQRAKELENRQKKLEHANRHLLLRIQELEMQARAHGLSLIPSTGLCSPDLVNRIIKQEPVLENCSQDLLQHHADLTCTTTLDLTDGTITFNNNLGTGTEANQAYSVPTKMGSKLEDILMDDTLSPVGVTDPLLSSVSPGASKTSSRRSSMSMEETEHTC
# FBW7 activator: activators of human E3 ligase FBW7 | 0.13% of 650,000 active | normalized activity (activation), % at 26.1 µM | Q969H0 | AlphaScreen FBW7–phospho-cyclin E peptide binding, activator screen; in the data active = normalized activity above about 1.9%;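 also: purified mutant Fbw7 with reduced substrate affinity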
# The depositor's hits bear a star.
SMILES,TEAD-YAP block,GPR151 ag,MITF primary,FBW7 activator
Cc1cnc(N2CCN(c3ccccn3)CC2)nc1Nc1ccccc1,-3.1,-0.9,5.8,-0.1
O=C(COc1ccc(Br)cc1Cl)Nc1nccs1,91.6*,-8.2,11.5,0.7
O=C(N/N=C/c1ccccc1)C(=O)Nc1ccccc1OC(F)(F)C(F)F,3.9,-0.5,13.9,0.5
O=C(N/N=C/c1cc(Cl)ccc1O)c1ccco1,-48.5,0.1,-52.4,0.0
C/C(=N\NC(=O)C1COc2ccccc2O1)c1ccco1 (configuration not stated),39.1*,-0.9,-0.9,0.4
CNC(=O)c1ccccc1Nc1cc(NC(=O)Cc2c(Cl)cccc2Cl)ncc1C(F)(F)F,55.8*,-0.8,11.7,0.2
CC1(Cc2ccc(Cl)s2)C(=O)Nc2ccc(-c3cccnc3)cc21 (configuration not stated),33.5*,3.3,13.4,0.2
Cc1ccc(C)c(S(=O)(=O)Oc2ccccc2C(=O)OCC(=O)Nc2cc(C)on2)c1,38.7*,-0.4,1.7,0.0
O=C(CNc1cccc2ccccc12)N/N=C/c1ccccc1O,12.3,0.6,9.6,0.0
O=C(O)CCCCCN1C(=O)/C(=C\c2ccco2)SC1=S,36.9*,-0.5,43.2,-0.1
CN(CCC#N)c1ccc(/C=C(\C#N)c2ccccn2)cc1,48.7*,-4.5,-1.0,0.0
CCCNc1nc(-c2cccc(N)c2)nc2c1ncn2-c1ccsc1,53.4*,-0.5,19.4,0.1
COc1cccc(OC)c1C(=O)Nc1ccc(I)cc1Cl,-6.3,-0.7,-25.5,-0.1
COc1ccc(OCC(=O)Nc2ccc(-c3nc4ccc(C)cc4s3)cc2)cc1,38.9*,1.7,15.9,0.7
COc1ccc(CCNc2nc(Nc3ccc4ncccc4c3)ncc2C)cc1,33.4*,-0.6,19.9,0.1
c1ccc(-c2nc(NCc3ccco3)cc(-c3cccnc3)n2)nc1,11.1,1.1,-16.5,-0.1
CC(C)C[C@H]1NC(=O)[C@@H]2C[C@H](NCc3nc(-c4ccc(F)cc4)cs3)CN2C1=O,-2.2,-0.6,-14.2,0.2
O=C(Nc1noc2ncccc12)c1ccccc1F,83.4*,-3.5,-5.1,-0.4
O=C(NCC1Cc2c(F)ccc(-c3ccc(C(=O)C4CC4)cc3)c2O1)c1cnsn1 (configuration not stated),55.9*,-1.2,-10.0,-0.1
CC(C)CCNC(=O)CSc1nc(Nc2ccc(F)cc2)c2ccccc2n1,2.5,0.9,5.1,0.2
CC(=O)Nc1ccc(Nc2nc(N3CCN(c4ccccn4)CC3)ncc2C)cc1,48.5*,1.5,17.2,0.1
CCOc1ccc(CC(=O)NCCn2ccnc2C)cc1,5.3,2.8,1.0,-0.1
CCN(CC)S(=O)(=O)c1ccc2[nH]c3nc(SCc4cccnc4)nnc3c2c1,37.4*,1.6,8.0,-0.1
CSc1ccc(-c2cc(=O)c3ccccc3o2)cc1,-61.3,-0.7,5.3,-0.7
COC(=O)c1c2c(n3cc4ccccc4cc13)C(=O)c1ccccc1C2=O,-4.7,0.5,87.0*,0.1
SMILES,TEAD-YAP block,GPR151 ag,MITF primary,FBW7 activator
CCc1c(Cc2[nH]c(C)c(C(C)=O)c2C)[nH]c(C(=O)O)c1C,8.5,-1.8,-146.2,15.0*
O=C(CCCc1cccs1)OCC(=O)c1ccco1,3.9,1.2,16.9,0.2
COc1ccccc1Nc1c2c(nc3ccccc13)CCC2,53.9*,-0.3,4.5,-0.5
Cc1ccc(C(=O)N2CCCC(CCC(=O)N3CCN(c4ccccn4)CC3)C2)cc1C (configuration not stated),3.3,-0.6,4.3,3.6*
CC(C)n1c(Nc2ccccn2)nc2c(Nc3ccc(Oc4ccccc4)cc3)ncnc21,56.1*,0.7,1.2,0.1
N#CC1=C(N)Oc2c(sc3ccccc23)C1c1ccccc1OC(=O)c1ccccc1Cl (configuration not stated),-3.3,1.2,5.0,0.2
CCN1C(=O)c2cccc3c(N4CCOCC4)ccc(c23)C1=O,-35.3,2.3,-11.3,0.2
Cc1ccc(N2C(=O)N(CC(=O)Nc3ccccc3C(F)(F)F)C(=O)C2C)cc1 (configuration not stated),-3.6,2.5,-3.2,0.0
CN1C(=O)/C(=C/c2cc([N+](=O)[O-])ccc2O)SC1=S,-15.3,-1.6,3.2,0.0
C/C(=N\NC(=O)C(F)(F)F)c1ccc(Cl)cc1Cl,-1.0,0.0,-1.5,-0.3
CCN(CC)C(=O)C1CCCN(c2nc(NCCN3CCOCC3)c3ncn(C4CCCCC4)c3n2)C1 (configuration not stated),37.9*,-2.9,10.7,-0.1
O=C(COc1ccc2c(c1)CCC2)Nc1nc2ccccc2[nH]1,-21.1,3.0,2.4,0.1
COCCC(=O)NCC1Cc2c(F)ccc(-c3ccc(C(=O)C4CC4)cc3)c2O1 (configuration not stated),-25.4,-1.1,0.5,0.2
Cc1ccc(NC(=O)Cn2c(C)cc(=O)c3ccccc32)cc1C,44.6*,3.4,9.7,0.8
COc1ccccc1NC(=O)CN(C)S(=O)(=O)c1ccccc1,0.9,-0.5,-29.6,0.1
O=C(NCC1C2CC3CC(C2)CC1C3)c1ccc(CN2CCSCC2)[nH]c1=O (configuration not stated),2.2,-1.1,-3.9,0.2
O=C(N/N=C/c1ccccc1O)/C(=C\c1cccs1)NC(=O)c1ccccc1,13.9,1.2,-41.9,0.0
O=C1CC[C@@H](CN(Cc2ccccc2)C(=O)Cn2cc(NC(=O)c3ccccn3)cn2)N1,-2.0,3.2,-2.0,0.1
C=CCc1cccc(/C=N/NC(=O)CCCO)c1O,5.7,-0.1,29.5,-0.1
CN1CCN(c2ccc(-c3ccc4c(-c5cccc(O)c5)[nH]nc4n3)cn2)CC1,96.1*,-0.2,-5.3,0.1
C=CCN1C(=O)/C(=C/c2cc(C)n(-c3cccc(C(=O)O)c3C)c2C)C(=O)NC1=S,9.3,0.1,53.2*,0.0
CCOc1ccccc1-c1cc(C(=O)N/N=C(/C)c2ccc(OC)c(OC)c2)[nH]n1,39.5*,0.5,9.0,0.3
CN1CCN(C(=O)CC2(c3ccccc3)CC(=O)N(CC3CCCCC3)C2=O)CC1 (configuration not stated),-5.9,-1.1,-9.4,0.0
CCOc1ccccc1-c1cc(C(=O)N/N=C/c2cccc(OCC)c2O)[nH]n1,68.8*,-2.4,18.1,0.1
Fc1ccc(-n2ncc3c(N4CCOCC4)ncnc32)cc1,76.9*,0.0,-21.3,-0.4
SMILES,TEAD-YAP block,GPR151 ag,MITF primary,FBW7 activator
COc1ccc(-n2ncc3c(N4CCCCCC4)ncnc32)cc1,96.8*,-5.0,-6.7,0.1
CCN(C1=C(N2CCCC2)C(=O)c2ccccc2C1=O)c1ccccc1,0.0,-0.8,69.3*,-1.0
Cc1c(C(=O)O)[nH]c2c1C(=O)CC(c1ccc(Cl)cc1)C2 (configuration not stated),-2.3,-1.2,-7.2,-0.1
Cn1c(SCC(=O)N(C2CCCCC2)C2CCS(=O)(=O)C2)nnc1C(F)(F)F (configuration not stated),7.8,1.2,1.6,0.2
COc1cccc(C2C(C#N)=C(N)Oc3ccc4ccccc4c32)c1 (configuration not stated),50.1*,-0.5,16.5,0.0
CCOC(=O)c1c(NC(=O)/C(C#N)=C/c2cccnc2)sc(C)c1C,6.1,-0.4,14.2,2.0*
COc1ccc([C@@H]2CCN(C(=O)c3cc(F)cc(F)c3)C[C@H]2O)cc1,-8.6,-0.5,-8.4,0.1
O=C(Nc1sc2c(c1C(=O)O)CCCC2)c1ccc(F)cc1,36.1*,-4.6,-0.7,-0.1

# Screens from PubChem.
